Compound activity: PubChem, National Center for Advancing Translational Sciences (NCATS)
Shown are actives, neighbours in structure and some others; about 6.8% of the full set was active somewhere.
SW480 rerep = induces DNA re-replication in SW480 colon adenocarcinoma cells; SW480 DNA re-replication, Hoechst DNA content imaging, 48 h; Potency, µM (series often up to 46.1 µM), for inactives: at the top dose re-replication activation, usual class: activators; hit rate 1.8% among 340,000; AID 624297; note: % of control where 0% means no effect; nearly all actives have a fitted effect of over 55% in size
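Per well, 250 cells were exposed to pinned compound for 48 hr. Nuclear DNA was visualised with Hoechst (40 min, 37 C) and total object intensity recorded by fluorescence scanning.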
MCF10A rerep = induces DNA re-replication in MCF 10a normal breast cells. MCF 10A DNA re-replication, Hoechst nuclear intensity, 48 h. AID 624296. Potency, µM (top dose mostly 46.1 µM), without a hit: at the top dose activity, positive = re-replication, usual class: activators. hit rate 2.9% among 350,000; note: % of control where 0% means no effect; nearly all actives have a fitted effect of over 50% in size
TSG101-PTAP inh = blocks PTAP/TSG101 interaction to inhibit HIV-1 budding | Q99816 | Fluorescence polarization, FITC-PTAP peptide / Tsg101 binding | Potency, µM (doses to about 115 µM), inactives show at the top dose activity change, negative = inhibition, usual class: inhibitors | 340,000 tested, under 10 active | AID 493005; active = well fitted inhibition curve with a large enough effect in the main read-out, with a control signal flat, not every such curve was filed as active; inconclusive = small, poorly fitted or top-dose-only effect, or effect the other way, or a change in a side signal; inactive = no such curve, though single readings can be large or run the other way; note: % of control where 0% means no effect
Target sequence (Q99816 whole entry, looked up): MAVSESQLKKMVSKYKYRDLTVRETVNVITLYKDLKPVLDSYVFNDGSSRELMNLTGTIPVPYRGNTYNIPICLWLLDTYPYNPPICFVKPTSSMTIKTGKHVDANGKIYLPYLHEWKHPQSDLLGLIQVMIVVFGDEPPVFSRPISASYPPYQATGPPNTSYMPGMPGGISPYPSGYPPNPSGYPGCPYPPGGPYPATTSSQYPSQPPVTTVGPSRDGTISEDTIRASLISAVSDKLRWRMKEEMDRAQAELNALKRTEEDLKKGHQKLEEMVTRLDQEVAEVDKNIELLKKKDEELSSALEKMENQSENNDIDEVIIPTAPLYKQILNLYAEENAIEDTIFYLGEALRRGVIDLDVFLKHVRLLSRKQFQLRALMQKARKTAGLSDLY
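Compounds were pin-transferred onto Tsg101 binding domain (10 uM final) in HEPES pH 7.5 buffer, then FITC-PTAP peptide was added at 50 nM final. After 20 min at RT, polarization reported peptide displacement across a qHTS concentration series.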
KB-V1 cytotox = KB-V1 MDR subline cytotoxicity; KB-V1 MDR cells viability, CellTiter-Glo, 72 h; Potency, µM (highest dose often 46.1 µM), most hits filed as cytotoxic; hit rate 3.4% among 400,000; AID 1347076; note: % is set by controls: 0 for no effect and ±100 for the full control effect; nearly all actives have a fitted effect of over 60% in size
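Potencies derive from concentration-effect curves fitted to normalized luminescence (CellTiter-Glo) of KB-V1 cells treated for 72 h at 37 degrees C in phenol-red-free DMEM containing 10% FBS.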
KB-3-1 cytotox = kills parental KB-3-1 adenocarcinoma cells; hit rate 1.4% among 400,000; Potency, µM (top dose mostly 46.1 µM), actives largely listed as cytotoxic; KB-3-1 viability, CellTiter-Glo ATP luminescence, 72 h; note: % is set by controls: 0 for no effect and ±100 for the full control effect; nearly all actives have a fitted effect of over 60% in size
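Parental KB-3-1 adenocarcinoma cells in phenol-red-free DMEM with 10% FBS were pin-treated with compounds at several concentrations, incubated 72 h at 37 °C, and viability read by CellTiter-Glo luminescence; concentration-effect curves were fitted after normalization.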
PINK1 expr mod = modulators of PINK1 expression. hit rate 0.2% among 410,000. PINK1 immunofluorescence, high-content cytometry, 24 h. Potency, µM (highest dose often 76.6 µM), without a hit: top-dose activation (PINK1 increase), usual class: activators; active = well fitted activation curve with a large enough effect; inconclusive = small, poorly fitted or top-dose-only effect; cell line not stated here; note: % of control where 0% means no effect; nearly all actives have a fitted effect of over 65% in size
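A stable cell line was treated with compounds at 5 concentrations for 24 hours, with CCCP as control. PINK1 levels and mitochondrial localization were measured by immunofluorescence with mitochondrial, cell and nuclear markers after fixation, read by laser-scanning cytometry.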
* marks the source's active call; other numbers are inactive results; ! = a repeat was not active; [ ] = another dose, or the depositor's remark. Unless noted, calls come from the whole dose curve; as a rule, active = well fitted curve in the direction sought with a large enough effect; inconclusive = small, poorly fitted or top-dose-only effect, or another doubt; inactive = no such curve, though single readings can be large; an effect the other way counts as inactive or inconclusive. Potency is the fitted concentration of half-maximal effect.

Screening O=c1c(=O)n(-c2ccc(F)c(F)c2)ccn1Cc1ccc(F)cc1Cl returned PINK1 expr mod 0%.
`O=C(Nc1nccs1)C1Cc2ccccc2CN1S(=O)(=O)c1ccc(F)cc1` (stereo not given) gave SW480 rerep 4.1µM*, MCF10A rerep 425%[0.0737 µM], TSG101-PTAP inh -7%, KB-V1 cytotox inactive, KB-3-1 cytotox inactive and PINK1 expr mod -4%.
CCOC(=O)COc1cc(N)c(Cl)cc1Cl was read as SW480 rerep -2%, MCF10A rerep 6.5µM*, TSG101-PTAP inh -2%, KB-V1 cytotox inactive, KB-3-1 cytotox inactive and PINK1 expr mod 0%.
For CCOC(=O)c1cc(C#N)c(SCc2ccc(C#N)cc2)nc1C the results were SW480 rerep -1%, MCF10A rerep 26%, TSG101-PTAP inh -2%, KB-V1 cytotox 2.3µM*, KB-3-1 cytotox inactive and PINK1 expr mod 3%.
CCCOC(=O)c1c(NC(=O)c2cc3ccccc3c(=O)o2)sc2c1CCC(C)C2 (stereo not given) was read as KB-V1 cytotox inactive, KB-3-1 cytotox inactive and PINK1 expr mod 1%.
Cc1ccc(CS(=O)(=O)c2ncc(Cl)c(C(=O)Nc3nc4ccc(C)cc4s3)n2)cc1 was read as KB-V1 cytotox inactive, KB-3-1 cytotox inactive and PINK1 expr mod -1%.
For CCC(c1nnnn1Cc1ccccc1)N1CCN(c2ccccc2)CC1 (stereo not given) the results were SW480 rerep -16%, MCF10A rerep -1%, TSG101-PTAP inh -1%, KB-V1 cytotox 23µM*, KB-3-1 cytotox inactive and PINK1 expr mod 1%.
CNC(=S)N(Cc1ccc2c(c1)OCO2)C1CC(=O)N(c2ccc(F)cc2)C1=O (stereo not given) was read as SW480 rerep 11%, MCF10A rerep -22%, TSG101-PTAP inh -5%, KB-V1 cytotox 16µM*, KB-3-1 cytotox inconclusive and PINK1 expr mod inconclusive.
`CCOc1ccc(C(=O)C(CN2CCOCC2)c2ccccc2)cc1` (stereo not given) gave SW480 rerep 5.2µM*, MCF10A rerep 7.3µM*, TSG101-PTAP inh 1%, KB-V1 cytotox inconclusive, KB-3-1 cytotox inconclusive and PINK1 expr mod -6%.
`FC(F)(F)c1cccc(-c2nc3nc(Cl)c(Cl)nc3[nH]2)c1` gave SW480 rerep inconclusive, MCF10A rerep inconclusive, TSG101-PTAP inh -8%, KB-V1 cytotox inconclusive, KB-3-1 cytotox 2.6µM*! and PINK1 expr mod 2.8µM*.
O=C(CSc1nnc(-c2ccccc2Cl)n1Cc1ccco1)Nc1ccc2c(c1)OCCO2 was read as SW480 rerep 15%, MCF10A rerep 5%, TSG101-PTAP inh -3%, KB-V1 cytotox inactive, KB-3-1 cytotox inactive and PINK1 expr mod -2%.
For COc1cc(-c2nn3c(COc4ccccc4)nnc3s2)cc(OC)c1OC the results were SW480 rerep -5%, MCF10A rerep 8%, TSG101-PTAP inh -8%, KB-V1 cytotox 5.2µM*, KB-3-1 cytotox inactive and PINK1 expr mod 2%.
For COCCCNC(=O)CCc1c(C)nc2cc(-c3ccc(Cl)cc3)nn2c1C the results were KB-V1 cytotox inactive, KB-3-1 cytotox inactive and PINK1 expr mod 4%.
`COc1ccc(NC(=O)C2Cc3c(-c4ccccc4)ccnc3O2)cc1OC` (stereo not given) gave KB-V1 cytotox inconclusive, KB-3-1 cytotox 16µM* and PINK1 expr mod 3%.
For O=C(CCCN1C(=O)/C(=C/c2ccccc2Cl)SC1=S)NNC(=O)c1ccncc1 the results were SW480 rerep -31%, MCF10A rerep 13µM*, TSG101-PTAP inh -3%, KB-V1 cytotox inactive, KB-3-1 cytotox inconclusive and PINK1 expr mod 6%.
O=C1NC(=O)C2(CCCCCCCCCCC2)N1 was read as SW480 rerep -3%, MCF10A rerep 6%, TSG101-PTAP inh 0%, KB-V1 cytotox inactive, KB-3-1 cytotox inactive and PINK1 expr mod 0%.
Screening COc1cccc(-c2nnc(SCC(=O)N(C(C)C)C(C)C)o2)c1 returned SW480 rerep 0%, MCF10A rerep inconclusive, TSG101-PTAP inh -6%, KB-V1 cytotox 18µM*, KB-3-1 cytotox inactive and PINK1 expr mod inconclusive.
Screening Cc1nn(CCC(=O)Nc2ccc(Cl)cc2)c(C)c1S(=O)(=O)N1CCCCC1 returned PINK1 expr mod 0%.
For O=C(CNc1ccccc1)N/N=C/c1ccc([N+](=O)[O-])o1 the results were SW480 rerep 13%, MCF10A rerep 4%, TSG101-PTAP inh -2%, KB-V1 cytotox inconclusive, KB-3-1 cytotox inconclusive and PINK1 expr mod inconclusive.
Screening Cc1c(C(=O)NCCc2ccncc2)cnn1-c1nccc(-c2ccccc2C(F)(F)F)n1 returned PINK1 expr mod 0%.
`Cc1nc(N2CCN(c3ccccn3)CC2)c2c(C)c(C(=O)N3CCN(c4ccccc4F)CC3)sc2n1` gave SW480 rerep 7%, MCF10A rerep 7.3µM*, TSG101-PTAP inh -2%, KB-V1 cytotox 21µM*, KB-3-1 cytotox inconclusive and PINK1 expr mod 1%.
Screening CNC(=S)N(Cc1ccc(OC)cc1)C1CC(=O)N(c2ccc(Cl)cc2)C1=O (stereo not given) returned SW480 rerep 1%, MCF10A rerep 13%, TSG101-PTAP inh -6%, KB-V1 cytotox inactive, KB-3-1 cytotox inconclusive and PINK1 expr mod inconclusive.
`COc1ccc(C(=O)NCc2ccc3c(c2)OCO3)cc1S(=O)(=O)NCc1ccc(Cl)cc1` gave SW480 rerep -1%, MCF10A rerep -3%, TSG101-PTAP inh -4%, KB-V1 cytotox inactive, KB-3-1 cytotox inactive and PINK1 expr mod 1%.
Screening O=C(Nc1ccc2ccccc2c1)Nc1nnc(-c2ccc(F)cc2)s1 returned KB-V1 cytotox inactive and KB-3-1 cytotox inconclusive.
For CCOC(=O)c1c(-c2ccc(OC)cc2)csc1NC(=O)CNCc1ccco1 the results were SW480 rerep -2%, MCF10A rerep inconclusive, TSG101-PTAP inh 0%, KB-V1 cytotox 10µM*, KB-3-1 cytotox inactive and PINK1 expr mod 6%.
`CC[C@]12CCCN3CCc4c(n(c5ccccc45)[C@@](O)(C(=O)OC)C1)[C@@H]32` gave SW480 rerep -1%, MCF10A rerep 11%, TSG101-PTAP inh -1%, KB-V1 cytotox inactive, KB-3-1 cytotox inactive and PINK1 expr mod 0%.
Screening O=C1Nc2cccnc2N(C(=O)CCl)c2ccccc21 returned SW480 rerep 15µM*, MCF10A rerep 15µM*, TSG101-PTAP inh 0%, KB-V1 cytotox 16µM*, KB-3-1 cytotox 21µM* and PINK1 expr mod 6%.
